LASV entry inh: blocks Lassa virus binding to or entry into cells; AID 540256; 300,000 compounds, 1.2% hits; Potency, µM (top dose mostly 37.9 µM), for the others: top-dose activity change, negative = inhibition, hits mostly inhibitors; Lassa virus pseudotype entry inhibition, cell reporter; calls by dose curve; tested in HEK293 cells; note: nearly all actives have a fitted effect of over 50% in size
Vaccinia Venus: inhibitors of vaccinia virus (Venus reporter); Vaccinia virus Venus reporter expression, fluorescence; Potency, µM (highest dose often 36.5 µM), inactives show at the highest dose activity change, negative = inhibition, hits mostly inhibitors; 330,000 compounds, 0.46% hits; AID 720580; calls by dose curve; tested in A549 cells; note: nearly all actives have a fitted effect of over 30% in size
MARV entry inh: inhibitors of Marburg virus binding or cell entry; 300,000 compounds, 1.8% hits; Potency, µM (titrated, usually from 37.8 µM), inactives show top-dose activity change, negative = inhibition, usual class: inhibitors; Marburg virus pseudotyped entry inhibition, cell reporter; calls by dose curve; tested in HEK293 cells
Sm TGR block: S. mansoni TGR enzyme inhibition; purified TGR, DTNB reduction, TNB absorbance 405 nm; Q962Y6; Potency, µM (doses to about 114 µM), inactives show at the highest dose activity change, negative = inhibition, actives largely listed as inhibitors; 360,000 compounds, 3% hits; active = well fitted inhibition curve with a large enough effect; inconclusive = small, poorly fitted or top-dose-only effect; inactive = no such curve, though single readings can be large or run the other way; note: nearly all actives have a fitted effect of over 60% in size
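Kinetic colorimetric format: TGR-catalysed, NADPH-driven DTNB reduction monitored via TNB absorbance. Enzyme dispensed at 20 nM; compound exposure 15 min at room temperature before reaction start.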
FMDV inh: blocks foot and mouth disease virus; Potency, µM (titrated, usually from 57.9 µM), for the others: top-dose activity change, negative = inhibition, most hits filed as inhibitors; AID 1159524; FMDV antiviral cell-based qHTS; 410,000 compounds, 1.2% hits; calls by dose curve; tested in HEK293T cells; note: read-out not given here; nearly all actives have a fitted effect of over 45% in size
VACV mCherry inh: inhibitors of vaccinia virus infection (mCherry reporter signal). Vaccinia virus mCherry reporter infection, fluorescence. Potency, µM (titrated, usually from 36.5 µM), for inactives: top-dose activity change, negative = inhibition, most hits filed as inhibitors. 310,000 compounds, 0.63% hits. AID 720579; calls by dose curve; tested in A549 cells; note: nearly all actives have a fitted effect of over 35% in size
* = called active by the depositor; i = inactive; u = inconclusive; x = not tested or not shown; [ ] = another dose, or the depositor's remark. Sampled rows, rich in hits. Any-hit rate of the full collection: about 5.4%. % is set by controls: 0 for no effect and ±100 for the full control effect; potency is the fitted concentration of half-maximal effect.

SMILES | LASV entry inh | Vaccinia Venus | MARV entry inh | Sm TGR block | FMDV inh | VACV mCherry inh
CC(=O)Nc1ccc(S(=O)(=O)NCCSCc2ccco2)cc1 | u | -12% | 1% | u | 12% | i
COc1ccc(Cc2noc(CN(C)Cc3ccc(-n4cccn4)cc3)n2)cc1OC | x | x | x | -7% | u | x
Cc1ccc(N/N=C(/Sc2nnnn2-c2ccccc2)C(=O)c2ccccc2)cc1 | -5% | -17% | -5% | -2% | 18% | -26%
COc1cc2c(C(=O)N(C)c3cc(Cl)ccc3OC)cn(CC(C)C)c(=O)c2cc1OC | -27%[46.1 µM] | 0% | u | -3% | 0% | -8%
O=C(N/N=C/C=C/c1ccco1)c1ccncc1 | -7%[46.1 µM] | -19% | 19%[46.1 µM] | 28µM* | -7% | -3%
CCc1ccc(N2C(=O)c3sc4nnc(-c5ccccc5)c(=O)n4c3C2=O)cc1 | -1% | -16% | 0% | 10µM* | 0% | x
COc1ccc(S(=O)(=O)N2CC(=O)Nc3ccccc32)cc1F | -16%[46.1 µM] | -5% | -20%[46.1 µM] | 11µM* | -5% | -17%
Fc1cccc(CSc2ccc(-c3ccco3)nn2)c1 | 5% | -12% | 23% | 32µM* | 40% | i
CCOC(=O)N1CCC(NC(=O)c2ccc(N3CCC4(CC3)OCCO4)c([N+](=O)[O-])c2)CC1 | u | -28% | u | -9% | 25µM* | -10%
O=C(Cn1nc(-c2ccco2)ccc1=O)Nc1cc(C(F)(F)F)ccc1Cl | -4%[46.1 µM] | -5% | -4%[46.1 µM] | 50µM* | -7% | -4%
CCOc1ccccc1NC(=O)c1ccc(Cl)c(NC(=O)CC(c2ccccc2)c2ccccc2)c1 | -4% | -7% | 15µM* | -31% | x | -2%
COc1cccc(C(=O)Nc2ccc3nc(N4CCN(c5ncccn5)CC4)cc(C)c3c2)c1OC | x | x | x | -2% | x | x
COc1cc2c(cc1OC)C1O[C@](CCCCN3C(=O)c4ccccc4C3=O)(C2)Oc2cc(C)n(Cc3ccccc3)c(=O)c21 | x | x | -3%[14.2 µM] | u | x | x
C/C(=N\NC(=O)c1cccs1)c1c(O)cc(C)oc1=O | x | x | x | -9% | 22% | x
COc1ccc(NC(=O)COc2ccc(-c3nn(C)c(=O)c4ccccc34)cc2)cc1 | -6%[46.1 µM] | -19% | u | 14% | -14% | 1%
O=C(Nc1ccc(F)c(Cl)c1)N1CCN(C(=O)c2nsc3ccccc23)CC1 | 9%[46.1 µM] | -9% | 17%[46.1 µM] | 9% | 13% | -3%
CCCN1C(=O)c2ccc(C(=O)NCc3ccco3)cc2C1=O | -3% | x | -5% | 32µM* | 1% | x
O=C(CCn1cnc2onc(-c3ccc(F)cc3)c2c1=O)N1CCN(c2cccc(Cl)c2)CC1 | -10%[46.1 µM] | -9% | x | -1% | u | -16%
COc1ccc(C2(c3ccc(OC)cc3)NC(=O)N(CC(=O)NC(C)C)C2=O)cc1 | -23% | -1% | -6%[46.1 µM] | 7% | -8% | -1%
Cc1ccccc1C(=O)Nc1sc(C)c(C)c1C(=O)c1ccccc1 | u | x | u | 10% | -13% | x
COC(=O)CNC(c1ccccc1)c1cc(Cl)ccc1NC(=O)c1cccc(Cl)c1 (configuration not stated) | 9% | -4% | 10µM* | 8% | 0% | -14%
CCC1CN(CCNC(=O)c2cccnc2OC)Cc2cc(OC)ccc2O1 (configuration not stated) | x | -1% | x | x | 11% | -13%
O=C(Nc1ccc2nc(-c3ccccc3)[nH]c2c1)c1ccco1 | u | -12% | u | 28µM* | 19% | -2%
O=C(Nc1ccccc1C(F)(F)F)c1ccc(F)c(S(=O)(=O)N2CCOCC2)c1 | -2% | -18% | u | 0% | x | -3%
CCC(C(=O)OCC(=O)C1(O)CCC2C3CCC4=CC(=O)CCC4(C)C3C(O)CC21C)C(C)C (configuration not stated) | u | u | u | x | 20µM* | -23%
SMILES | LASV entry inh | Vaccinia Venus | MARV entry inh | Sm TGR block | FMDV inh | VACV mCherry inh
Cc1ccc(S(=O)(=O)C(CNC(=O)c2ccc(F)c(F)c2)c2ccco2)cc1 (configuration not stated) | -26%[46.1 µM] | -18% | x | -25% | 4% | -12%
COc1ccc(Br)cc1/C(C)=N/NC1=NCCN1 | u | 0% | u | -14% | u | -20%
Oc1c(Cl)cc(CN2CCOCC2)c2cccnc12 | x | x | x | 1.3µM* | -25% | x
CCN(c1ccccc1)S(=O)(=O)c1ccc(OC)c(NC(=O)C2=NN(c3ccccc3)C(=O)CC2)c1 | 0.32µM* | -16% | u | 6% | -4% | -8%
CCOC(=O)c1ccc(NC(=O)Nc2ncccc2C)cc1 | x | x | x | 12% | 30% | x
CCOc1ccc(S(=O)(=O)Nc2ccc(C(=O)N/N=C(\C)c3ccc(-n4ccnc4)cc3)cc2)cc1 | u | -16% | 11µM* | -10% | -5% | -19%
Cc1cccc(CCNC(=O)c2sc3nc4n(c(=O)c3c2C)CCCC4)c1 | 6%[46.1 µM] | -8% | x | -27% | 5% | -13%
Cc1ccc(S(=O)(=O)c2ncccc2[N+](=O)[O-])cc1 | x | -30% | x | 0.35µM* | 20µM* | -20%
Cc1ccc(NC(=O)CSc2n[nH]c(-c3ccc(F)cc3)n2)cc1F | -20%[46.1 µM] | -7% | x | 5% | -28% | -11%
NC(Cc1ccc(Cl)cc1)c1csc(NC(=O)NCCc2ccccc2)n1 (configuration not stated) | x | u | x | x | -15% | u
COc1ccc(CNC(=O)CN(Cc2ccccc2)S(=O)(=O)c2ccc(Cl)cc2)cc1 | -18% | x | -12% | 5% | u | x
CNCc1ccccc1Sc1ccc(O)c(O)c1 | u | -9% | u | 22µM* | -26% | -23%
C#CCOCCOCCOCCNc1nc(N2CCN(C(=O)CCCCCCCCCCNC(=O)[C@H](CCCCN)n3cc(C)nn3)CC2)nc(N2CCN(C(=O)CCCCCCCCCCNC(=O)[C@@H]([C@H](C)O)n3cc(C)nn3)CC2)n1 | x | 11µM* | x | -2% | -13% | u
Cc1ccc(NC(=O)CN2C=NS(=O)(=O)c3ccccc32)cc1 | 23%[46.1 µM] | -6% | x | -1% | 35% | -2%
CCC(C)(C)n1nnnc1CN(Cc1cc2cc(OC)c(OC)cc2[nH]c1=O)C1CCCC1 | 9% | 9% | 5% | 25µM* | -11% | x
CC(=O)NC1CCCN(O)C(=O)/C=C(\C)CCOC(=O)C(NC(C)=O)CCCN(O)C(=O)/C=C(\C)CCOC(=O)C(NC(C)=O)CCCN(O)C(=O)/C=C(\C)CCOC1=O (configuration not stated) | x | -12% | x | u | 20µM* | -12%
CC1CCN(C2(O)C(=O)Nc3ccc(Cl)cc32)CC1 (configuration not stated) | -19% | -6% | 6% | 3% | 19% | i
CCN1C(=O)C(O)(CC(=O)c2c(C)coc2C)c2ccccc21 (configuration not stated) | x | 8% | 4%[46.1 µM] | -13% | 8% | -1%
Cc1ccc(-n2nnnc2C(Cl)c2nnnn2-c2ccc(C)cc2)cc1 | x | -22% | 4% | 25µM* | 10% | -2%
CCOC(=O)c1ccc(N2C(=O)c3n[nH]c(-c4ccco4)c3C2c2ccc(OCC)cc2)cc1 (configuration not stated) | u | -9%[7.34 µM] | 11µM* | u | u | -8%[7.34 µM]
Cc1ccnc(NC(=S)NC(=O)/C=C/c2ccco2)c1 | -25% | -23% | u | 25µM* | 23% | x
C=CCOC(=O)C1=C(C)NC(C)=C(C(=O)OCC=C)C1c1ccc(C)o1 | -11% | u | u | 16µM* | -23% | -27%

Bioassay records: PubChem, National Center for Advancing Translational Sciences (NCATS)
